system: VDR:RXRa (NR concentration 270 nM, RXRa partner concentration 90 nM); test: PBM binding z-score (relative to random genomic background probes); higher = stronger binding; sequences stand for … in GC…GCGATTGACAGCGTAGAATGAAGG
Experimental: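 Protein-binding microarray (Agilent 4x180K custom design, double-stranded 60-nt probes: 5' GC cap, 34-nt variable region, 24-nt constant primer region; full probe sequence given). Purified or IVT nuclear receptor:RXRα heterodimers (3:1 NR:RXRα, mostly 270:90 nM) or homodimers were incubated for 1 h in PBS with 2% milk and no ligand, then detected with Alexa488 antibodies. Fluorescence from o1-orientation probes (~5 replicates averaged) was converted to z-scores against 500 random hg19 background probes. Variable regions are seed direct-repeat (DR0–DR5) sites, all their single-nucleotide variants and half-site ablations.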

Sequence	PBM binding z-score
GATACAGGGTCAAGGCCTGAGTACGCGTATTGAT	4.48
AGAATGAGGTTATACGTAGCTCAGGGAAGAAAGT	1.2
TATACAGGGTCAGAGGCCAGAGTACGAATGTCGA	3.24
ACGAGCAGGCCAAGTTTGGGTCACTCAAACAAAG	0.614
TCATATAGGTAAATGCTAGGAGAAAGTCCGATCT	0.71
CGTCACAGTTCAAGGTAACGTAACAGAAAGCAGC	1.61
ATCTCTAGGTAAGACTCAGTTCAGTTAAGAACGC	1.12
CCGACTGGGGCAAGGTTTCCATAACGCACAGCCA	-0.502
CATACAGGGTCAGCTAAGCCAGAGTAGGGACGGC	2.69
GCTAGCAGGCCATTTGGGTCACCCAATGACGGGC	1.07
ACCTACGGGTCAACGAGGTTATAGCACGCGTATA	7.64
CGAACTAGGTCAAGGAGAGTGAATCTCCGCACGC	1.33
ACTAGTTGGTCAGCTGTGGTCACACACAATTCGG	0.029
GGAACGAGGGCAGGTTGATAGCAGAGTTTGATGG	0.111
CCGACTGGGGCAAGCTTACCATAACGCACAGCCA	-0.753
TAGCCTAGGTCAGATCGGGCCAGTAAACGCTATA	0.5
CTACCAAGGTGAACAAGGTCGTTGCTTACTATTC	6.16
CCTAGTTGGTCAAGGTCAGACACGCTATAGGTAC	2.83
TTACCACGGTGAAAGGTCGTTGATGCACGCCTTG	1.99
CCGACTGGGGCAAGGTTACCATCACGCACAGCCA	-0.00962

Sequence	PBM binding z-score
ACTAGCAGGCCAAGTTTGGGTCACTAAAACAAAG	0.553
CCTAGTTGGTGAGGAGGTCACACACCGGATATGA	3.46
ATCGAAAGGTCGAAGGTGAGTATTCCCACCCGAA	2.58
CGAACGAGGGCATGAGTTTATAGCAAATGCCGAT	3.02
TGAATGAGGTTATAAGAGCAGGGAACGTTGCAAA	0.901
ATCTCTAGGTAACCAGTTCAGTGAAAGAGAGGAC	1.16
CGTCCAAGGTCAGAGAGATCAGTGAATGCCGAGT	3.72
ATATGTAGGTTATATCCGGGTCATTCAGGCTATG	4.11
TCATATAGGTAAATGCGAGGTGAAAGTCCGATCT	1.32
CCTTACGGGTCACCAGGTTATAGCACGACGAGCG	4.64
CGGCAAAGTTCAAGGTAACGTAACAGAAAGCAGC	3.52
CCTTACGGATCACTCCAGGTTATAGCATCGGAGT	0.59
ATCGAAAGGTCGACGAAGTGAGTATACACCGTTT	2.27
TCTATCAGTTGATTAGGGCAACCGAAACAGCGGA	0.419
CCTTACGGGTCACAGACAGGTTATAGCATTTGGA	4.06
ACAGACAGGTGAGTGAAGGTAACTGAGCTGGACG	-0.202
AGTCAAAGTTCCTCTAGGTAACGTAAGATATGCT	0.145
ATATGTAGGTTACATCCGGGTCATTTAGGCTATG	3.9
AGAATGAGGTTACCAAAGATCAGGGTAACGCTTG	1.6
ATCGAAAGGTCGTCAGGTGAGTATACAGAAAGGC	3.72
